Two molecules from the supplement of paper PMC8728848 can be followed below.

The entries come from a sample that favours the strongest signals as a whole.

Common to all, as to experiment: glycan array binding signal (z-score within array); higher = stronger binding
What all share (conditions): glycan notation: IUPAC condensed, linker removed

Assay [1] concerns the target Fuc(a1-2)Gal(b1-4)Fuc(a1-3)]GlcNAc(b1-2)Man(a1-3)[Fuc(a1-2)Gal(b1-4)[Fuc(a1-3)]GlcNAc(b1-2)Man(a1-6)]Man(b1-4)GlcNAc(b1-4)GlcNAc. Put shortly: (§1)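 Glycan array binding is given as a within-array Z-score, which can be read as non-binding when negative. The arrays, 3228 of them, came from the Consortium for Functional Glycomics database and were retained only where the protein sequence was available. Z-scores were averaged across arrays of the same protein sequence at different concentrations or buffers and across linkers.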

Assay [2] addresses Fuc(a1-2)[Gal(a1-4)]Gal(b1-4)GlcNAc. Put shortly:
as §1

In assay [3] the target is Fuc(a1-2)[GalNAc(a1-3)]Gal(b1-3)GlcNAc(b1-3)GalNAc. Put shortly: as §1
Assay [4] addresses Fuc(a1-4)GlcNAc. Put shortly: as §1
The target in assay [5] is Gal(a1-3)Gal(b1-3)GlcNAc. Put shortly: as §1
Assay [6] has as its target Gal(a1-3)Gal(b1-3)GlcNAc(b1-2)Man. Put shortly: as §1
Assay [7] addresses Gal(a1-3)Gal(b1-3)GlcNAc(b1-6)GalNAc. Put shortly: as §1
Assay [8] addresses Gal(a1-3)Gal(b1-4)GlcNAc(b1-2)Man(a1-3)[Gal(a1-3)Gal(b1-4)GlcNAc(b1-2)Man(a1-6)]Man(b1-4)GlcNAc(b1-4)GlcNAc. Put shortly:
as §1

Assay [9] addresses Gal(a1-3)Gal(b1-4)[Fuc(a1-3)]GlcNAc(b1-2)Man(a1-3)[Gal(a1-3)Gal(b1-4)[Fuc(a1-3)]GlcNAc(b1-2)Man(a1-6)]Man(b1-4)GlcNAc(b1-4)GlcNAc. Put shortly:
as §1

In assay [10] the target is Gal(a1-3)[Gal(a1-4)]Gal(b1-4)GlcNAc. Put shortly:
as §1

For assay [11], the target named is Gal(a1-4)Gal(b1-4)Gal. Put shortly:
as §1

For assay [12], the target named is Gal(a1-4)Gal(b1-4)GlcNAc. Put shortly: as §1
Assay [13] deals with Gal(a1-4)Gal(b1-4)GlcNAc(b1-2)Man(a1-3)[Gal(a1-4)Gal(b1-4)GlcNAc(b1-2)Man(a1-6)]Man(b1-4)GlcNAc(b1-4)GlcNAc. Put shortly:
as §1

The target in assay [14] is Gal(a1-4)Gal(b1-4)GlcNAc(b1-3)Gal(b1-4)Glc. Put shortly: as §1
Assay [15] deals with Gal(a1-4)GlcNAc. Put shortly:
as §1

The target of assay [16] is Gal(b1-2)Gal. Put shortly: as §1
For assay [17], the target named is Gal(b1-3)Gal(b1-4)GlcNAc. Put shortly:
as §1

The target of assay [18] is Gal(b1-3)GalNAc. Put shortly: as §1
The target of assay [19] is Gal(b1-3)GalNAc(a1-3)[Fuc(a1-2)]Gal(b1-4)GlcNAc. Put shortly:
as §1

For assay [20], the target named is Gal(b1-3)GlcNAc(a1-3)Gal(b1-4)GlcNAc. Put shortly:
as §1

Assay [21] concerns the target Gal(b1-3)GlcNAc(b1-3)Gal(b1-4)GlcNAc(b1-2)Man(a1-3)[Gal(b1-3)GlcNAc(b1-3)Gal(b1-4)GlcNAc(b1-2)Man(a1-6)]Man(b1-4)GlcNAc(b1-4)GlcNAc. Put shortly: as §1
Assay [22] concerns the target Gal(b1-3)GlcNAc(b1-6)GalNAc. Put shortly: as §1
Assay [23] deals with Gal(b1-3)[Fuc(a1-4)]GlcNAc(b1-3)Gal(b1-4)[Fuc(a1-3)]GlcNAc. Put shortly:
as §1

The target of assay [24] is Gal(b1-4)Glc6S. Put shortly: as §1
In assay [25] the target is Gal(b1-4)GlcNAc(a1-6)Gal(b1-4)GlcNAc. Put shortly: as §1
The target of assay [26] is Gal(b1-4)GlcNAc(b1-2)Man(a1-3)Man(b1-4)GlcNAc(b1-4)GlcNAc. Put shortly:
as §1

Assay [27] addresses Gal(b1-4)GlcNAc(b1-2)Man(a1-3)[Gal(b1-4)GlcNAc(b1-2)Man(a1-6)]Man(b1-4)GlcNAc(b1-4)GlcNAc. Put shortly: as §1
The target in assay [28] is Gal(b1-4)GlcNAc(b1-2)Man(a1-3)[Man(a1-6)]Man(b1-4)GlcNAc(b1-4)GlcNAc. Put shortly:
as §1

Assay [29] deals with Gal(b1-4)GlcNAc(b1-2)Man(a1-6)Man(b1-4)GlcNAc(b1-4)GlcNAc. Put shortly: as §1
Assay [30] has as its target Gal(b1-4)GlcNAc(b1-2)Man(a1-6)[GlcNAc(b1-2)Man(a1-3)]Man(b1-4)GlcNAc(b1-4)GlcNAc. Put shortly:
as §1

Assay [31] addresses Kdn(a2-3)Gal(b1-4)GlcNAc. Put shortly: as §1
Assay [32] addresses Kdn(a2-3)Gal(b1-4)[Fuc(a1-3)]GlcNAc. Put shortly: as §1
The target of assay [33] is Man(a1-2)Man(a1-2)Man(a1-3)Man. Put shortly: as §1
For assay [34], the target named is Man(a1-3)[Man(a1-6)]Man(b1-4)GlcNAc(b1-4)[Fuc(a1-6)]GlcNAc. Put shortly:
as §1

In assay [35] the target is Neu5Ac(a2-3)Gal. Put shortly: as §1
Assay [36] deals with Neu5Ac(a2-3)Gal(b1-4)GlcNAc(b1-2)[Neu5Ac(a2-3)Gal(b1-4)GlcNAc(b1-6)]Man(a1-6)[Neu5Ac(a2-3)Gal(b1-4)GlcNAc(b1-2)Man(a1-3)]Man(b1-4)GlcNAc(b1-4)GlcNAc. Put shortly:
as §1

In assay [37] the target is Neu5Ac(a2-3)Gal(b1-4)GlcNAc(b1-3)Gal(b1-4)GlcNAc. Put shortly:
as §1

The target in assay [38] is Neu5Ac(a2-3)Gal(b1-4)GlcNAc(b1-3)Gal(b1-4)GlcNAc(b1-2)Man(a1-3)[Neu5Ac(a2-3)Gal(b1-4)GlcNAc(b1-3)Gal(b1-4)GlcNAc(b1-2)Man(a1-6)]Man(b1-4)GlcNAc(b1-4)GlcNAc. Put shortly: as §1
For assay [39], the target named is Neu5Ac(a2-3)Gal(b1-4)[Fuc(a1-3)]GlcNAc(b1-2)Man. Put shortly:
as §1

Assay [40] addresses Neu5Ac(a2-3)GalNAc. Put shortly:
as §1

Assay [41] has as its target Neu5Ac(a2-6)Gal(b1-4)GlcNAc. Put shortly: as §1
Assay [42] has as its target Neu5Ac(a2-6)Gal(b1-4)GlcNAc(b1-2)Man(a1-6)Man(b1-4)GlcNAc(b1-4)GlcNAc. Put shortly:
as §1

For assay [43], the target named is Neu5Ac(a2-6)Gal(b1-4)GlcNAc(b1-2)Man(a1-6)[Man(a1-3)]Man(b1-4)GlcNAc(b1-4)GlcNAc. Put shortly: as §1
The target in assay [44] is Neu5Ac(a2-6)Gal(b1-4)GlcNAc(b1-3)Gal(b1-4)[Fuc(a1-3)]GlcNAc(b1-3)Gal(b1-4)[Fuc(a1-3)]GlcNAc. Put shortly:
as §1

Assay [45] has as its target Neu5Ac(a2-8)Neu5Ac(a2-8)Neu5Ac. Put shortly: as §1
Assay [46] concerns the target Neu5Ac9Ac(a2-3)Gal(b1-3)GlcNAc. Put shortly:
as §1

The target in assay [47] is Neu5Ac9Ac(a2-6)Gal(b1-4)GlcNAc. Put shortly:
as §1

The target in assay [48] is Neu5Gc(a2-3)Gal(b1-4)Glc. Put shortly: as §1

B1: Epa12 (Candida glabrata) (protein)
chain: MGSSHHHHHHSSGLVPRGSHMLEPDNSLQIFDSFLSNPSKYPLGCSPKITNPKKGLSMELYSYPYRKKGSHPCWDPAYLDPNFPRVGYKKNKLIARVDGVSGDINFNFHPKRQCTPIADYLPPNFNYNEPITTTNFTMLLYGYFKPKVTGLHTFDISADDLLFMNFGAGNAFDCCRRDSTADTFGNYVAWAIWGRRIVRNKLTVRLDKGIYYPLRLFFNNRDYYGQMRLTFKTEHGSERITDFSDYFFSVDDTSEGCPGLITYESECADVKSSTVLETDYITIQAEKE
As for B1, the “glycan array binding signal (z-score)” value was -0.132 in assay [1]; 4.84 in [2]; -0.345 in [3]; -0.241 in assay [4]; 1.71 in assay [5]; 3.52 in assay [6]. The “glycan array binding signal (z-score)” value in assay [7] was 4.44; in assay [8], 2.04; in assay [9], -0.179; in [10], 1.17; in assay [11], -0.269; in assay [12], 3.53. Besides, the “glycan array binding signal (z-score)” value in assay [13] was 0.51; in assay [14], 1.9; in assay [15] it was 5.7; in assay [16] it was 0.125; in assay [17], 3.49; in assay [18], 0.135. Moreover, the “glycan array binding signal (z-score)” value was -0.255 in [19]; -0.242 in [20]; -0.34 in assay [21]; -0.093 in [22]; -0.311 in [23]; 3.51 in [24]. In addition, the “glycan array binding signal (z-score)” value is 3.61 in assay [25]; -0.259 in [26]; 0.425 in [27]; -0.214 in [28]; -0.206 in assay [29]; -0.119 in assay [30].

B2: FliD (Clostridium difficile) (protein)
chain: MSSISPVRVTGLSGNFDMEGIIEASMIRDKEKVNKAKQDQQIVKWKQEIYRDIIKESKNLYDKYLNGDSPNSITNKKAYSATRITSSDESIIVAKGSAGAEKINYQFAVSQMAEPAKVTIKLNSSDPIVQQFPPNASGASSLNIGGVNIPISEQDTTSTIVSKINSLCADNDIRASYSEMTGELIISRKQTGSSSDIDLKVIGNDSLAGQIASDNGITFTTDASGTKSAVVYGKNLEADVTDDQGRVTHISKEQNSFKIDNIDYNVNSKGSAKLVSVTDTEEATKNMKAFVDDYNALMDKVYGLVTTKKSKDYPPLTDEQKDDMTTEEIEKWEKKAKEGILRNDDELRAFVEDIQSMFFGDADTIIALRKLGISEHENYNKKGQISFNADTFSKALIDDSDKVYKALAGYSSNYDDKGMFEKLKKIVFEYSGSSASKLTKKAGMENSSSASQNVYSKQIAEQERNISRLVEKMNDKEKRLYAKYSALESLLNKYSSQMNYFSQAQGN
Take B2: the “glycan array binding signal (z-score)” value is -0.204 in assay [31]; 0.919 in [32]; -0.247 in assay [33]; -0.274 in assay [34]; -0.168 in [35]; -0.056 in assay [36]. In addition, the “glycan array binding signal (z-score)” value is -0.084 in [37]; -0.025 in assay [38]; -0.222 in assay [39]; 1.09 in assay [40]; -0.197 in assay [41]; -0.179 in [42]. Besides, the “glycan array binding signal (z-score)” value in assay [43] is -0.197; in assay [44], -0.193; in assay [45], -0.239; in [46] it was 0.957; in [47] it was -0.19; in assay [48], -0.194.
